# From the supplement of paper PMC13094657
# Structures can show the parent of a compound that is named as a salt. ± gives the standard deviation of the averaged measurements.
# Test system: MDA-MB-231
# Assay: kynurenine production, fold change vs DMSO IFNg/TNF control; higher = more kynurenine produced (less inhibition)
# Conditions: pre-treatment time: 18 h then 24 h IFNg/TNF
# How it was run: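 MDA-MB-231 cells (7 × 10^4/well, 96-well plates, seeded 24 h earlier) were pre-treated 18 h with each natural product in 0.1% DMSO, then stimulated 24 h with IFNγ (1 U/ml) and TNF (6.25 ng/ml) at 37°C. Supernatant kynurenine was read at 492 nm after trichloroacetic acid and p-dimethylaminobenzaldehyde treatment, against 0–100 μM standards. Kynurenine production is the fold change over cytokine-stimulated vehicle wells on the same plate, averaged over duplicate plates in the first screening round.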
row,Compound,kynurenine production
1,CC(=O)O[C@@]12C[C@@H](C)[C@@]3(O)[C@@H](C=C(CO)C[C@]4(O)C(=O)C(C)=C[C@@H]34)[C@@H]1C2(C)C [Prostratin] (compound dose: 10 uM),0.737 ± 0.025
2,COc1ccc2c(c1O)-c1c(O)c(OC)cc3c1[C@H](C2)N(C)CC3 [Corytuberine] (compound dose: 10 uM),0.889 ± 0.11
3,CC(=O)O[C@H]1C[C@H](O[C@H]2[C@@H](O)C[C@H](O[C@H]3[C@@H](O)C[C@H](O[C@H]4CC[C@@]5(C)[C@H](CC[C@@H]6[C@@H]5C[C@@H](O)[C@]5(C)[C@@H](C7=CC(=O)OC7)CC[C@]65O)C4)O[C@@H]3C)O[C@@H]2C)O[C@H](C)[C@H]1O[C@@H]1O[C@H](CO)[C@@H](O)[C@H](O)[C@H]1O [Lanatoside C] (compound dose: 10 uM),0.149 ± 0.015
4,O=C(O)c1ccc(=O)[nH]c1 [6-hydroxynicotinic acid] (compound dose: 10 uM),0.973 ± 0.098
5,CCCCCCCCCCCCCC(=O)O[C@@H]1[C@@H](C)[C@@]2(O)[C@@H](C=C(CO)C[C@]3(O)C(=O)C(C)=C[C@@H]23)[C@@H]2C(C)(C)[C@]12OC(C)=O [12-O-tetradecanoyl phorbol-13-acetate] (compound dose: 10 uM),0.858 ± 0.021
6,"C=C1CC[C@H]2[C@@H](/C=C(\C)C(=O)[C@@]3(OC(C)=O)C[C@H](C)[C@H](OC(=O)c4ccccc4)[C@@H]3[C@H]1OC(C)=O)C2(C)C [5,15-Diacetyl-3-benzoyllathyrol] (compound dose: 10 uM)",0.94 ± 0.14
7,COc1cc2c3cc1Oc1cc(ccc1O)C[C@@H]1c4c(cc(OC)c(O)c4Oc4ccc(cc4)C[C@H]3N(C)CC2)CCN1C [Curine] (compound dose: 10 uM),0.389 ± 0.026
8,C/C=C(/C)C(=O)O[C@H]1C(C)=C[C@]23C(=O)[C@@H](C=C(C)[C@@H](O)[C@]12O)[C@H]1[C@@H](C[C@H]3C)C1(C)C [20-Deoxyingenol 3-angelate] (compound dose: 10 uM),0.8582 ± 0.0053
9,CC1=C[C@@H]2C(=O)[C@]3(C=C(C)[C@H](O)[C@@]3(O)[C@@H]1O)[C@H](C)C[C@@H]1[C@H]2C1(C)C [20-Deoxyingenol] (compound dose: 10 uM),0.703 ± 0.12
10,CC(C)C1=CC(=O)[C@@](C)(C2[C@H](O)C[C@@]3(C)[C@@H]4CC=C5[C@@H](CC[C@@H](OC6OCC(O)C(O)C6OC6OC(C)C(O)C(O)C6O)C5(C)C)[C@]4(C)C(=O)C[C@]23C)O1 (stereo partly drawn) [Picfeltarraenin IA] (compound dose: 10 uM),0.901 ± 0.11
11,C=C1[C@@H]2CCC3[C@@](CC[C@@H]4[C@H](C(=O)O)C[C@@H](O[C@@H]5O[C@H](CO)[C@@H](OS(=O)(=O)O)[C@H](OS(=O)(=O)O)[C@H]5OC(=O)CC(C)C)C[C@@]34C)(C2)[C@@H]1O (stereo partly drawn) [Atractyloside (potassium salt)] (compound dose: 10 uM),0.945 ± 0.02
12,CC1=C[C@]23C(=O)[C@@H](C=C(CO)[C@@H](O)[C@]2(O)[C@H]1O)[C@H]1[C@@H](C[C@H]3C)C1(C)C [Ingenol] (compound dose: 10 uM),0.846 ± 0.12
13,C=C1CCC2C(/C=C(\C)C(=O)C3(OC(C)=O)CC(C)C(OC(=O)c4ccccc4)C3C1OC(C)=O)C2(C)C (stereo not drawn) [Euphorbia factor L3] (compound dose: 10 uM),0.89 ± 0.11
14,COc1cc2c(cc1OC)-c1c3c(cc4c1[C@H](C2)N(C)CC4)OCO3 [Dicentrine] (compound dose: 10 uM),0.432 ± 0.0093
15,O=C(O)c1ccc(=O)[nH]c1 [6-hydroxypyridine-3-carboxylic acid] (compound dose: 10 uM),0.821 ± 0.09
16,C=C[C@@H]1C2=CCOC(=O)C2=CO[C@H]1O[C@@H]1O[C@H](CO)[C@@H](O)[C@H](O)[C@H]1O [Gentiopicroside] (compound dose: 10 uM),0.904 ± 0.09
17,CC(=O)OC12COC1CC(O)C1(C)C(=O)C(O)C3=C(C)C(O)CC(O)(C(OC(=O)c4ccccc4)C21)C3(C)C (stereo not drawn) [10-Deacetylbaccatin III] (compound dose: 10 uM),0.849 ± 0.18
18,CC(C)=CCC[C@H](C(=O)O)[C@H]1CC[C@]2(C)C3=C(CC[C@@]12C)[C@@]1(C)CCC(=O)C(C)(C)[C@H]1CC3 [β-Elemonic acid] (compound dose: 10 uM),1.161 ± 0.0012
